Where a name gives a salt, the structure may show the parent alone.
What was measured:
Settings in all cases: incubation time: 27 h, anaerobic, 37 °C;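 for the amine columns active = adjusted P below 0.05 in both replicates with a change the same way and a mean fold change under 0.8 or over 1.25; inactive = the rest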
[1] = test system: Clostridium sporogenes DSM 1664; assay: growth (OD595) fold change vs plate DMSO controls (fold change (ratio)); higher = more growth
Method in brief: (§1)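 The reported measure is growth: the fold change against the median of DMSO controls on the plate. Absorbance at 595 nm from anaerobic 96-well mGAM cultures grown for 27 h at 37 °C was blank-subtracted, corrected for background with 20 µM compound solutions in water, and converted to OD with a calibration factor of 5. Fold changes above 1.5 appear as NA, and values are the mean of 2 biological replicates.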

Escherichia coli IAI1 [2] = assay: as above
Method in brief: as §1

[3] = test system: Klebsiella aerogenes DSM 30053; assay: as above
Method in brief: as §1

[4] = test system: Ruminococcus gnavus DSM 108212; assay: as above
Method in brief: as §1

[5] = test system: Klebsiella aerogenes DSM 30053; assay: fold change of Histamine concentration vs plate DMSO controls (fold change (ratio)); higher = more amine produced, active = hit call of the paper (significant change in both replicates, either direction)
Method in brief: (§2)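 Each value is the fold change relative to DMSO-only wells on the same plate. Four gut bacterial strains were grown anaerobically in mGAM at 37 °C for 27 h in 80 µL wells, starting at OD 0.1 before a 1:1 dilution, with compounds at 20 µM final (sweeteners 50 µM). Whole cultures were extracted with cold acetonitrile/methanol containing 0.1% formic acid, centrifuged, and amines were quantified by LC–triple-quadrupole MS (dynamic MRM) against external calibration curves with within-batch drift correction. Values are means of 2 biological replicates.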

[6] = test system: Clostridium sporogenes DSM 1664; assay: fold change of Tryptamine concentration vs plate DMSO controls (fold change (ratio)); higher = more amine produced, active = hit call of the paper (significant change in both replicates, either direction)
Method in brief: as §2

[7] = test system: Ruminococcus gnavus DSM 108212; assay: as above
Method in brief: as §2

Escherichia coli IAI1 [8] = assay: fold change of Putrescine concentration vs plate DMSO controls (fold change (ratio)); higher = more amine produced, active = hit call of the paper (significant change in both replicates, either direction)
Method in brief: as §2

[9] = test system: Klebsiella aerogenes DSM 30053; assay: as above
Method in brief: as §2

Escherichia coli IAI1 [10] = assay: fold change of Cadaverine concentration vs plate DMSO controls (fold change (ratio)); higher = more amine produced, active = hit call of the paper (significant change in both replicates, either direction)
Method in brief: as §2

[11] = test system: Klebsiella aerogenes DSM 30053; assay: as above
Method in brief: as §2

[12] = test system: Ruminococcus gnavus DSM 108212; assay: fold change of 2-Phenylethylamine concentration vs plate DMSO controls (fold change (ratio)); higher = more amine produced, active = hit call of the paper (significant change in both replicates, either direction)
Method in brief: as §2

Row | SMILES | growth [1] | growth (Escherichia coli IAI1 [2]) | growth [3] | growth [4] | fold change of Histamine concentration [5] | fold change of Tryptamine concentration [6] | fold change of Tryptamine concentration [7] | fold change of Putrescine concentration (Escherichia coli IAI1 [8]) | fold change of Putrescine concentration [9] | fold change of Cadaverine concentration (Escherichia coli IAI1 [10]) | fold change of Cadaverine concentration [11] | fold change of 2-Phenylethylamine concentration [12]
1 | O=S(=O)(O)NC1CCCCC1 [Cyclamic acid] (50 µM) | 1.16 | 0.998 | 0.991 | 0.998 | 1.01 (inactive) | 1.03 (inactive) | 1.01 (inactive) | 1.03 (inactive) | 1.01 (inactive) | 0.989 (inactive) | 0.991 (inactive) | 1.02 (inactive)
2 | O=C(COc1ccc(Cl)cc1)N1CCN(Cc2ccc3c(c2)OCO3)CC1 [Fipexide hydrochloride] (20 µM) | 1.05 | 0.947 | 0.961 | 0.87 | 1 (inactive) | 0.943 (inactive) | 0.945 (inactive) | 1 (inactive) | 1.01 (inactive) | 0.953 (inactive) | 1.01 (inactive) | 0.916 (inactive)
3 | CC(C)=CCC1C(=O)N(c2ccccc2)N(c2ccccc2)C1=O [Feprazone] (20 µM) | 1.07 | 0.999 | 1.01 | 1.04 | 0.971 (inactive) | 1.02 (inactive) | 1.01 (inactive) | 1.02 (inactive) | 1.02 (inactive) | 0.996 (inactive) | 1 (inactive) | 1.03 (inactive)
4 | C#C[C@]1(O)CC[C@H]2[C@@H]3CCC4=C(CCC(=O)C4)[C@H]3CC[C@@]21C [Norethynodrel] (20 µM) | 0.978 | 1.04 | 1 | 1.02 | 1.03 (inactive) | 0.936 (inactive) | 1.03 (inactive) | 1.04 (inactive) | 1.03 (inactive) | 0.979 (inactive) | 1.01 (inactive) | 0.989 (inactive)
5 | COC(=O)[C@H](Cc1ccccc1)NC(=O)[C@H](CC(=O)O)NCCC(C)(C)C [Neotame] (50 µM) | 1.05 | 1 | 1.04 | 1.07 | 0.99 (inactive) | 1.05 (inactive) | 1.01 (inactive) | 1.01 (inactive) | 1.01 (inactive) | 0.933 (inactive) | 1.02 (inactive) | 1.02 (inactive)
6 | Nc1nc(=O)[nH]cc1F [Flucytosine] (20 µM) | 1.01 | 0.897 | 0.986 | 1.03 | 1.07 (inactive) | 0.924 (inactive) | 0.987 (inactive) | 0.875 (inactive) | 1.02 (inactive) | 0.968 (inactive) | 0.979 (inactive) | 1.01 (inactive)
7 | CC(=O)NS(=O)(=O)c1ccc(NC(=O)c2ccccc2C(=O)O)cc1 [Phthalylsulfacetamide] (20 µM) | 0.948 | 0.995 | 1.03 | 0.929 | 1.04 (inactive) | 1.05 (inactive) | 1.03 (inactive) | 1.03 (inactive) | 1.01 (inactive) | 1.02 (inactive) | 0.992 (inactive) | 1.02 (inactive)
8 | CC[N+]1(CC)CCC(=C(c2ccccc2)c2ccccc2)C1C (stereo not given) [Prifinium Bromide] (20 µM) | 1.1 | 1.08 | 1.04 | 0.925 | 0.982 (inactive) | 1.02 (inactive) | 0.907 (inactive) | 1.07 (inactive) | 1 (inactive) | 0.989 (inactive) | 1.01 (inactive) | 0.85 (inactive)
9 | CC12CC3CC(C)(C1)CC(N)(C3)C2 [Memantine hydrochloride] (20 µM) | 1.01 | 0.987 | 1 | 0.997 | 0.989 (inactive) | 1.03 (inactive) | 1.09 (inactive) | 0.984 (inactive) | 0.984 (inactive) | 0.995 (inactive) | 0.992 (inactive) | 1.13 (inactive)
10 | CC(=O)c1ccc(S(=O)(=O)NC(=O)NC2CCCCC2)cc1 [Acetohexamide] (20 µM) | 0.85 | 1.02 | 0.972 | 1.33 | 1.05 (inactive) | 1.03 (inactive) | 0.951 (inactive) | 0.999 (inactive) | 1 (inactive) | 1.05 (inactive) | 0.984 (inactive) | 0.942 (inactive)
11 | CC(C(=O)O)c1ccc(C(=O)c2ccccc2)s1 (stereo not given) [Tiaprofenic acid] (20 µM) | 0.955 | 1.1 | 0.987 | 1.16 | 0.995 (inactive) | 0.993 (inactive) | 1.04 (inactive) | 1.08 (inactive) | 1.01 (inactive) | 0.966 (inactive) | 0.988 (inactive) | 1.07 (inactive)
12 | COc1ccc(C[C@@H]2c3cc(OC)c(OC)cc3CC[N@+]2(C)CCC(=O)OCCCCCOC(=O)CC[N@@+]2(C)CCc3cc(OC)c(OC)cc3[C@H]2Cc2ccc(OC)c(OC)c2)cc1OC [Cisatracurium besylate] (20 µM) | 1.4 | 1.01 | 1.05 | 1.01 | 0.758 (inactive) | 1.05 (inactive) | 1.03 (inactive) | 0.918 (inactive) | 0.929 (inactive) | 0.944 (inactive) | 1.07 (inactive) | 1.01 (inactive)
13 | Nc1cccc2c1C(=O)N(C1CCC(=O)NC1=O)C2=O (stereo not given) [Pomalidomide] (20 µM) | 1.09 | 1.02 | 1.02 | 1.04 | 1.13 (inactive) | 1.12 (inactive) | 1.03 (inactive) | 0.938 (inactive) | 1.04 (inactive) | 0.954 (inactive) | 1.03 (inactive) | 1.07 (inactive)
14 | CC1COc2ccccc2N1C(=O)C(Cl)Cl (stereo not given) (20 µM) | 0.957 | 1.02 | 1.02 | 0.965 | 1.02 (inactive) | 1.02 (inactive) | 1.06 (inactive) | 0.986 (inactive) | 0.941 (inactive) | 1.04 (inactive) | 1.05 (inactive) | 1.11 (inactive)
15 | CCOC(=O)[N-]c1c[n+](N2CCOCC2)no1 [Molsidomine] (20 µM) | 0.839 | 1.04 | 0.98 | 0.196 | 1.03 (inactive) | 1.19 (inactive) | 0.153 (active) | 0.994 (inactive) | 1.02 (inactive) | 0.951 (inactive) | 1 (inactive) | 0.14 (active)
16 | CC(C)CN(C[C@@H](O)[C@H](Cc1ccccc1)NC(=O)O[C@H]1CO[C@H]2OCC[C@H]21)S(=O)(=O)c1ccc(N)cc1 [Darunavir] (20 µM) | 1.14 | 1 | 1 | 0.966 | 1.05 (inactive) | 1.01 (inactive) | 0.863 (inactive) | 1.04 (inactive) | 0.998 (inactive) | 1.05 (inactive) | 0.996 (inactive) | 0.837 (inactive)
17 | C[C@]12CC[C@H]3C(=CCc4cc(O)ccc43)[C@@H]1CCC2=O [Equilin] (20 µM) | 0.994 | 0.964 | 0.954 | 1 | 1.01 (inactive) | 1.02 (inactive) | 0.996 (inactive) | 1.07 (inactive) | 0.996 (inactive) | 1.03 (inactive) | 0.978 (inactive) | 0.93 (inactive)
18 | O=C(CCCN1CCC(O)(c2ccc(Cl)cc2)CC1)c1ccc(F)cc1 [Haloperidol] (20 µM) | 0.929 | 0.6 | 0.574 | 0.802 | 1.06 (inactive) | 1.05 (inactive) | 0.96 (inactive) | 1.03 (inactive) | 1 (inactive) | 0.864 (inactive) | 0.992 (inactive) | 0.965 (inactive)
19 | CCCCOc1cc(C(=O)NCCN(CC)CC)c2ccccc2n1 [Dibucaine] (20 µM) | 1.14 | 1.01 | 1.06 | 1.02 | 0.93 (inactive) | 1.02 (inactive) | 1 (inactive) | 0.927 (inactive) | 0.955 (inactive) | 0.961 (inactive) | 1.03 (inactive) | 1.03 (inactive)
20 | CCN1CCC[C@H]1CNC(=O)c1c(O)c(Cl)cc(Cl)c1OC [Raclopride] (20 µM) | 1.03 | 1.25 | 0.996 | 0.999 | 0.961 (inactive) | 1.06 (inactive) | 1 (inactive) | 1.19 (inactive) | 0.97 (inactive) | 0.944 (inactive) | 0.983 (inactive) | 0.991 (inactive)
21 | O=C1O[C@H]([C@@H](O)CO)C(O)=C1O [Ascorbic acid] (20 µM) | 1.01 | 1.03 | 0.981 | 0.975 | 1.08 (inactive) | 1.05 (inactive) | 1.06 (inactive) | 1.01 (inactive) | 0.978 (inactive) | 1.03 (inactive) | 1.04 (inactive) | 1.03 (inactive)
22 | CCCCc1cc2ccccc2c(OCCN(C)C)n1 [Dimethisoquin hydrochloride] (20 µM) | 0.969 | 1.01 | 1.1 | 0.962 | 0.872 (inactive) | 0.946 (inactive) | 0.91 (inactive) | 1.07 (inactive) | 0.983 (inactive) | 1.06 (inactive) | 0.994 (inactive) | 0.96 (inactive)
23 | CN1CC(O)c2cc(N=NC(N)=O)c(O)cc21 (stereo not given) [Carbazochrome] (20 µM) | 0.927 | 1.01 | 0.984 | 0.959 | 1.07 (inactive) | 1.1 (inactive) | 1.15 (inactive) | 1.05 (inactive) | 1.01 (inactive) | 0.914 (inactive) | 1.07 (inactive) | 1.34 (inactive)
24 | O=P(O)(O)C(O)(Cc1cccnc1)P(=O)(O)O [Risedronic acid monohydrate] (20 µM) | 1.08 | 1.12 | 1 | 0.913 | 1.05 (inactive) | 1.04 (inactive) | 1.04 (inactive) | 1.2 (inactive) | 1.02 (inactive) | 0.97 (inactive) | 1.01 (inactive) | 1.07 (inactive)
25 | CC(=O)OC[C@H]1O[C@@H](n2ncc(=O)[nH]c2=O)[C@H](OC(C)=O)[C@@H]1OC(C)=O [Azaribine] (20 µM) | 1.22 | 1.01 | 1 | 1.18 | 0.978 (inactive) | 0.997 (inactive) | 0.988 (inactive) | 1.05 (inactive) | 1.04 (inactive) | 0.944 (inactive) | 1.02 (inactive) | 0.96 (inactive)

— the supplement of paper PMC12494721
